Reference: PubChem BioAssay AID1347088 (National Center for Advancing Translational Sciences (NCATS), 2019)
Results filed as inconclusive are left out. Where a call stands in place of a potency, no number is given. Unmarked numbers belong to inactive results. Active and inactive are the calls of the source. Calls come from the whole dose curve.

Assay: qHTS for Inhibitors of the Functional Ribonucleoprotein Complex (vRNP) of Lymphocytic Choriomeningitis Arenaviruses (LCMV): Viability assay - Alamar blue signal for LCMV Confirmatory Screen
Conditions: LCMV vRNP confirmatory screen cells; series mostly up to 53.9 µM

Row | SMILES | viability change, negative = toxic | Potency
1 | CCCCC[C@H](O)/C=C/C=C/C/C=C\CCCC(=O)O | -17.3% [at 0.666 µM] | –
2 | CCN(CC)C(=O)N[C@@H]1C=C2c3cccc4[nH]cc(c34)C[C@@H]2N(C)C1 | – | inactive
3 | CC(O)(P(=O)(O)O)P(=O)(O)O | – | inactive
4 | CO/C=C(/C(=O)OC)c1ccccc1Oc1cc(Oc2ccccc2C#N)ncn1 | – | 49.8 µM (active)
5 | O=c1[nH]c2ccccc2n1C1CCN(CCCC(c2ccc(F)cc2)c2ccc(F)cc2)CC1 | – | inactive
6 | O=C(CCCN1CCN(c2ccc(F)cc2)CC1)NC1c2ccccc2CSc2ccccc21 (stereo not given) | – | inactive
7 | Oc1cc(Cl)ccc1Oc1ccc(Cl)cc1Cl | – | 44.4 µM (active)
8 | COC(=O)c1nc(Cl)c(Cl)nc1N | – | 6.11 µM (active)
9 | Cn1cc(-c2ccncc2)c(-c2ccc(OCc3ccc4ccccc4n3)cc2)n1 | – | 38.5 µM (active)
10 | CCC[C@H](N[C@@H](C)C(=O)N1[C@@H]2CCCC[C@H]2C[C@H]1C(=O)O)C(=O)OCC | – | inactive
11 | CCOC(=O)OCC/C(SC(=O)OCC)=C(\C)N(C=O)Cc1cnc(C)nc1N | – | inactive
12 | Cc1ccccc1-n1c(Cn2nc(-c3cccc(O)c3)c3c(N)ncnc32)nc2cccc(C)c2c1=O | – | inactive
13 | CC[C@@]1([C@@H]2O[C@@H]([C@H]3O[C@@](O)(CO)[C@H](C)C[C@H]3C)C[C@H]2C)CC[C@H]([C@]2(C)CC[C@]3(C[C@H](O)[C@@H](C)[C@@H]([C@@H](C)[C@@H](OC)[C@H](C)C(=O)O)O3)O2)O1 | – | 5.95 µM (active)
14 | CN1C(C(=O)Nc2ccccn2)=C(O)c2ccccc2S1(=O)=O | – | inactive
15 | C[C@]12CC[C@@H](O)C[C@H]1CC[C@@H]1[C@H]2CC[C@]2(C)C(=O)CC[C@@H]12 | – | inactive
16 | O=C(Nc1ccc(Cl)c(Cl)c1)C1CC1 | – | inactive
17 | CC1OC(=O)[C@@H](C(C)C)NC(=O)C(C(C)C)OC(=O)[C@H](C(C)C)NC(=O)C(C)OC(=O)[C@@H](C(C)C)NC(=O)C(C(C)C)OC(=O)[C@H](C(C)C)NC(=O)C(C)OC(=O)[C@@H](C(C)C)NC(=O)C(C(C)C)OC(=O)[C@H](C(C)C)NC1=O (stereo not given in full) | – | 0.611 µM (active)
18 | C=C1CC[C@@H]2[C@](C)(CO)[C@H](O)CC[C@@]2(C)[C@@H]1/C=C/C1=CCOC1=O | – | inactive
19 | Cc1ccc2c(c1)C1CN(C)CCC1N2 (stereo not given) | – | inactive
20 | CC12C(=O)OC(=O)C1(C)C1CCC2O1 (stereo not given) | – | 8.63 µM (active)
21 | Cc1cccc(-c2[nH]c(C(C)(C)C)nc2-c2ccc3c(c2)OCO3)n1 | – | 4.32 µM (active)
22 | N#CC(=C(\N)Sc1ccccc1N)/C(C#N)=C(/N)Sc1ccccc1N | – | inactive
23 | CCCCCN=C(N)N/N=C/c1c[nH]c2ccc(OC)cc12 | – | 9.68 µM (active)
24 | O=C1Cc2cc(CCN3CCN(c4nsc5ccccc45)CC3)c(Cl)cc2N1 | – | inactive
25 | COc1ccc(Cc2nccc3cc(OC)c(OC)cc23)cc1OC | – | inactive
